From PubChem
Most compounds without a hit are left out; they make up all but 3.6% or so of the library.
BoNT A protease – BoNT/A light chain protease inhibitors, primary screen, biochemical, flow cytometry, MLPCN library | AID 588499, 2011 | Botulinum neurotoxin type A light chain protease (Clostridium botulinum A str. ATCC 3502) | multiplex microsphere protease substrate cleavage | 360,000 compounds, 0.17% hits | inhibition, % at 10 µM; in the data active = inhibition above about 30%; inconclusive = no clear call, values can overlap the other calls; also: plate controls were buffer without enzyme for full effect and enzyme alone for no effect
Anthrax LF prot – Bacillus anthracis LF protease inhibitors, primary screen, biochemical, multiplex microsphere, MLPCN library; inhibition, % at 10 µM; 360,000 compounds, 0.12% hits; AID 588501, 2011; Lethal factor (Bacillus anthracis), P15917; multiplex microsphere protease cleavage assay; in the data active = inhibition above about 30%; inconclusive = no clear call, values can overlap the other calls; also: plate controls were buffer without enzyme for full effect and enzyme alone for no effect
MazEF act – activators of E. coli MazEF toxin-antitoxin RNase, primary screen, biochemical, fluorescence, uHTS. FAM/BHQ RNA-DNA oligo cleavage fluorescence, 5 h. Endoribonuclease toxin MazF (Escherichia coli (strain K12)), P0AE70. activation, % at 20 µM. 350,000 compounds, 0.32% hits; in the data active = activation above about 50%
Target sequence (P0AE70 whole entry, looked up): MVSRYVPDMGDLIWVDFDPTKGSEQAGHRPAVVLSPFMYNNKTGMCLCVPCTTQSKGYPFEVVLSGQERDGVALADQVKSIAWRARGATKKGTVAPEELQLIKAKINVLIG
Bead autofluor – flagged as autofluorescent in microsphere protease counterscreen; compound autofluorescence counterscreen, microsphere flow cytometry; hits give high values; 360,000 compounds, 3.1% hits; fluorescence intensity (no concentration beside the values); in the data active = fluorescence intensity above about 16000; inconclusive = no clear call, values can overlap the other calls
BoNT F protease – BoNT/F light chain protease inhibitors, primary screen, biochemical, flow cytometry, MLPCN library; Multiplex microsphere protease cleavage assay; Botulinum neurotoxin type F light chain protease (Clostridium botulinum); inhibition, % at 10 µM; 360,000 compounds, 0.22% hits; AID 588497, 2011; in the data active = inhibition above about 35%, passing the limit was not always enough; inconclusive = no clear call, values can overlap the other calls; also: plate controls were buffer without enzyme for full effect and enzyme alone for no effect
BoNTA LC inh 1 – BoNT/A light chain protease inhibitors, confirmation, biochemical, flow cytometry, cherry pick 1; shares compounds with BoNT F protease; 720 compounds, 3% hits; multiplex microsphere protease assay; inhibition, % at 10 µM; in the data active = inhibition above about 32%
BoNTF LC inh 1 – BoNT/F light chain protease inhibitors, confirmation, biochemical, flow cytometry, cherry pick 1; shares compounds with BoNT F protease; multiplex microsphere protease cleavage assay; inhibition, % at 10 µM; 720 tested, under 10 active; AID 602140, 2011
LF protease CP1 – Bacillus anthracis LF protease inhibitors, confirmation, biochemical, multiplex microsphere, cherry pick 1; shares compounds with BoNT F protease; multiplex microsphere protease cleavage assay; inhibition, % at 10 µM; 720 tested, under 10 active
The depositor's hits bear a star; i = inactive; ? = inconclusive; nt = no result shown; + = active, no number. Unless noted, no rule for the calls is given here.

SMILES	BoNT A protease	Anthrax LF prot	MazEF act	Bead autofluor	BoNT F protease	BoNTA LC inh 1	BoNTF LC inh 1	LF protease CP1
COc1ccccc1NC(=O)Cc1noc(CSc2cccc[n+]2[O-])n1	0	-1	3	2684	-1	nt	nt	nt
CCCCCCNc1cc(C)oc(=O)c1C(C)=O	0	-2	-8	2546	0	nt	nt	nt
O=C1CNCc2[nH]c3ccccc3c2N1c1ccccc1	33*	21	-2	9946	-8	0	-10	-3
COc1ccccc1N1C(=O)CC(N2CCN(c3ccc(F)cc3)CC2)C1=O (centres undefined)	-2	19	2	3063	40*	0	-4	2
COc1ccc(NC(=O)CN(c2ccc(C)cc2)S(=O)(=O)c2c(C)nn(C)c2C)cc1	0	-2	2	4489	3	nt	nt	nt
Cn1c(=O)[nH]c(=O)c2c1nc1n2CC(O)CN1c1ccccc1 (centres undefined)	3	-14	14	3482	36*	0	-1	-2
COc1ccccc1N1CCN(C(=O)CSc2nc3ncnc(N)c3[nH]2)CC1	0	4	1	5596	0	nt	nt	nt
CCOC(=O)c1c(-c2ccc(C)o2)csc1NC(=S)NC(=O)c1cccs1	-1	-1	1	2109	-7	nt	nt	nt
c1ccc(CNC2=NCCCC2)cc1	0	-2	-7	3801	-6	nt	nt	nt
CC(C)c1ccc(NC2CCCN(C(=O)c3ccsc3)C2)cc1 (centres undefined)	2	-3	-8	5204	0	nt	nt	nt
CCCCC1(C)OC(=O)C(=Cc2ccc(N(C)C)cc2)C(=O)O1 (centres undefined)	0	2	-273	3295	6	nt	nt	nt
CCCCNc1nnc(SCC(=O)c2c[nH]c3ccccc23)s1	54*	20	-7	5750	-22	14	-21	14
O=C(COc1ccc(S(=O)(=O)N2CCOCC2)cc1)Nc1ccccc1Cl	1	2	3	5771	-1	nt	nt	nt
N#Cc1ccccc1S(=O)(=O)N1CCN(C(=O)CCNS(=O)(=O)c2ccc(Cl)cc2)CC1	0	-6	0	3165	-5	nt	nt	nt
CCN(CC(=O)Nc1c(F)cccc1F)C(=O)COc1ccc2c(c1)CCC2	-3	0	-1	?	5	nt	nt	nt
Clc1ccc(/C=C/c2ncc[nH]2)c(Cl)c1	5	-8	-3	3685	40*	0	-6	-1
CSc1ccc(-c2nc(CSCC(=O)NC3CC3)c(C)o2)cc1	-1	-3	-27	4827	-3	nt	nt	nt
Clc1ccc(Nc2ncnc3c2cnn3-c2ccccc2)cc1	-1	-8	7	5548	-9	nt	nt	nt
Oc1ccccc1-c1nnc(-c2ccc(C(F)(F)F)cc2)o1	1	1	3	3316	35*	0	-3	1
CCc1ccc(-c2cc(C(F)(F)F)n3nc(C(=O)Nc4c(C)nn(Cc5ccc(F)cc5)c4C)cc3n2)s1	33*	26	-14	8750	16	2	-6	2
CS(=O)(=O)N1CCc2cc(C(=O)Nc3ccc(O)cc3)ccc21	1	-9	3	4162	56*	0	-7	-3
Cc1cc(-c2cccs2)c2c(N)c(C(=O)c3ccc4c(c3)OCO4)sc2n1	56*	22	-109	2808	16	21	0	15
Cc1ccc(S(=O)(=O)N2CCOCC2)cc1C(=O)Nc1ccccc1N1CCOCC1	0	-2	1	8663	-3	nt	nt	nt
CCOCCSc1nc2c(c(-c3cccs3)c1C#N)CC/C2=C/c1cccs1	77*	35*	-31	2450	25	37*	3	23
CCOC(=O)c1c(NC(=O)Nc2ccc(Cl)cc2)sc(C)c1C	-30	41*	6	27117*	i	-1	1	-6
SMILES	BoNT A protease	Anthrax LF prot	MazEF act	Bead autofluor	BoNT F protease	BoNTA LC inh 1	BoNTF LC inh 1	LF protease CP1
O=C(O)c1ccc(NS(=O)(=O)c2ccc(Cl)c(C(=O)Nc3ccccc3)c2)cc1	0	15	4	3179	?	0	0	1
CCc1ccc(OCCCC(=O)Nc2ccc(S(N)(=O)=O)cc2)cc1	-1	2	2	4520	0	nt	nt	nt
O=C(NCc1ccccc1)c1cc(C2CCCCN2C(=O)c2cccs2)on1 (centres undefined)	0	0	nt	3783	-5	nt	nt	nt
COc1ccc(C(=O)Nc2cc(C(=O)c3ccccc3)c(C)oc2=O)cc1	0	-6	4	10513	5	nt	nt	nt
COc1cc(NC(=O)c2c(OC)cccc2OC)ccc1NC(=O)c1cc2ccccc2o1	-2	32*	-1	3480	-39	1	-1	0
CC(OC(=O)CSc1ccc([N+](=O)[O-])cc1)C(=O)NC1CC1 (centres undefined)	0	-11	0	2840	2	nt	nt	nt
COc1ccc(C(CNC(=O)c2cccc(S(=O)(=O)Nc3ccccc3OC)c2)N2CCCC2)cc1 (centres undefined)	1	4	-5	11267	37*	-10	-2	-4
CC(=O)Nc1ccc(NS(=O)(=O)C(F)(F)F)cc1	?	1	-8	19728*	0	nt	nt	nt
CCOC(=O)CC(=O)CSc1ncc(C(=O)OCC)c(N)n1	1	50*	2	6848	134*	2	5	3
CCn1cc(C(=O)NCc2ccccc2Cl)cn1	4	2	-2	2098	40*	1	3	1
O=S1(=O)N[C@@H](Cc2ccccc2)COc2cccc(N3CCC[C@@H]3CO)c21	0	-3	nt	4055	7	nt	nt	nt
COc1ccc(C(=O)c2sc3nc(C)cc(-c4cccs4)c3c2N)cc1	56*	20	-159	3055	17	28	8	14
COc1ccc(-c2ncc3ccccn23)cc1OC	2	-8	4	2757	-16	2	1	3
CCC(C)(C)n1nnnc1C(c1cc2cccc(C)c2[nH]c1=O)N1CCCC1 (centres undefined)	?	3	3	23337*	4	0	0	-4
Cc1ccc(S(=O)(=O)N(CC(=O)NCc2ccncc2)Cc2ccccc2F)cc1	-2	10	12	2926	35*	0	-3	-2
